BoNT F protease – BoNT/F light chain protease inhibitors, primary screen, biochemical, flow cytometry, MLPCN library. Botulinum neurotoxin type F light chain protease (Clostridium botulinum). Multiplex microsphere protease cleavage assay. inhibition, % at 10 µM. actives 0.22% (n = 360,000). AID 588497, 2011; in the data active = inhibition above about 35%, passing the limit was not always enough; inconclusive = no clear call, values can overlap the other calls; also: plate controls were buffer without enzyme for full effect and enzyme alone for no effect
BJeLR viability – MLPCN primary cell-based screen for lethality selective to Ras in HRASV12 cells. actives 0.17% (n = 300,000). AID 1554, 2009. inhibition, % (no concentration beside the values). BJeLR (HRASV12) viability, CellTiter-Glo ATP luminescence, 48 h; in the data active = inhibition above about 50%; inconclusive = no clear call, values can overlap the other calls
SARS 3CLpro inh – SARS-CoV 3CLpro protease inhibitors, primary screen, biochemical, quenched FRET; AID 1706, 2009; recombinant SARS-CoV 3CLpro, quenched FRET peptide cleavage; inhibition, % at 6 µM; Replicase polyprotein 1ab (Severe acute respiratory syndrome coronavirus), P0C6X7; actives 0.14% (n = 290,000); in the data active = inhibition above about 12%
Anthrax LF inh2 – Bacillus anthracis LF protease inhibitors, primary screen, biochemical, multiplex microsphere, MLPCN library; actives 0.12% (n = 360,000); AID 588501, 2011; multiplex microsphere protease cleavage assay; Lethal factor (Bacillus anthracis), P15917; inhibition, % at 10 µM; also: plate controls were buffer without enzyme for full effect and enzyme alone for no effect
Target sequence (P15917 whole entry, looked up): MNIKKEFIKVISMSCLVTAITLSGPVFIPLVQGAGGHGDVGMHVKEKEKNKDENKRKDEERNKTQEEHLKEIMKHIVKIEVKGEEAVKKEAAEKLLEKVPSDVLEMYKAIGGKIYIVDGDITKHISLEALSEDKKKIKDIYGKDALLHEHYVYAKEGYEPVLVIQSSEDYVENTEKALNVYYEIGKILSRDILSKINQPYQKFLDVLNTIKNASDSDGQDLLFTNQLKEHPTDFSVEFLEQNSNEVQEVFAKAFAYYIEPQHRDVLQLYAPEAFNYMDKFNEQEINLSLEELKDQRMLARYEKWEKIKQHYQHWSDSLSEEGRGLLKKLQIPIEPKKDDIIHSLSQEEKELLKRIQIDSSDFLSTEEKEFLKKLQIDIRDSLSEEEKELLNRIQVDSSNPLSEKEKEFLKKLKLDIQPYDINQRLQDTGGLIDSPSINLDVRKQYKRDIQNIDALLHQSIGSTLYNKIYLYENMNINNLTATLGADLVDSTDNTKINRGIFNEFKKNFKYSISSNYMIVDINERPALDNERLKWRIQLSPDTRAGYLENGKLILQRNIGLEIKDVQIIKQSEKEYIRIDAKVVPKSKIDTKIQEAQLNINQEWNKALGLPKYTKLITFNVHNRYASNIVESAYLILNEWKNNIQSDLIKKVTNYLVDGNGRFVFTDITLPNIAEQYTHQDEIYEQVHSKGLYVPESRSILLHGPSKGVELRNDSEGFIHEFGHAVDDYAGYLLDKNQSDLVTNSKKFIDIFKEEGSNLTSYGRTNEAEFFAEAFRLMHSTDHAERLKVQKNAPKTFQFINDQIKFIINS
BoNT-A LC inh2 – BoNT/A light chain protease inhibitors, primary screen, biochemical, flow cytometry, MLPCN library | AID 588499, 2011 | inhibition, % at 10 µM | multiplex microsphere protease substrate cleavage | Botulinum neurotoxin type A light chain protease (Clostridium botulinum A str. ATCC 3502) | actives 0.17% (n = 360,000); also: plate controls were buffer without enzyme for full effect and enzyme alone for no effect
Bead autofluor – compound fluorescence in toxin protease inhibitor counterscreen; actives 3.1% (n = 360,000); compound autofluorescence counterscreen, microsphere flow cytometry; stronger effect = higher value; fluorescence intensity (test concentration not listed); in the data active = fluorescence intensity above about 16000; inconclusive = no clear call, values can overlap the other calls
* hit, by the source's call; u = inconclusive; x = no result shown. A selection: hits, their analogues and other compounds. The true share with any hit is near 3.6%. Rule as the data show it, unless noted: active = inhibition above about 30%; inconclusive = no clear call, values can overlap the other calls; inactive = below that.

SMILES	BoNT F protease	BJeLR viability	SARS 3CLpro inh	Anthrax LF inh2	BoNT-A LC inh2	Bead autofluor
Cc1ccc(S(=O)(=O)Nc2ccccc2F)cc1C(=O)NCCCN1CCCC1=O	-1	2	3	-2	-1	22774*
CCCCSc1nc(N)c(C#N)c(-c2cccs2)c1C#N	2	-5	4	-1	3	19876*
S=C(NCCCN1CCN(CCCNC(=S)NC2CCCCC2)CC1)NC1CCCCC1	10	x	x	-4	-4	u
CCOC(=O)N1CCN(S(=O)(=O)c2ccc(F)c(C(=O)Nc3cc(C)cc(C)c3)c2)CC1	3	-7	-1	-3	2	22579*
COc1ccc(Cl)cc1NC(=O)c1noc(C)c1[N+](=O)[O-]	2	-3	2	-1	0	4975
Cc1ccc(C)c2c1cc(C)c1nnc(SCc3ccccn3)n12	-5	0	2	-3	-5	26246*
CC(=O)NCCn1c(SCC(=O)NCc2ccco2)nc2ccccc2c1=O	-4	6	-6	-4	-2	17328*
COc1cccc(CN2CCSCC2)c1OC	11	6	-1	-21	2	3808
Cc1nc2ccc([N+](=O)[O-])cc2c(=O)n1Cc1ccc(F)cc1	u	2	3	7	6	4013
CCn1c(SCC(=O)N/N=C/C=C\c2ccccc2[N+](=O)[O-])nnc1-c1ccccc1	-2	10	1	-3	-1	16357*
COc1ccc(C)cc1S(=O)(=O)N(CC(=O)NCc1ccc(Cl)cc1)Cc1ccccc1	-2	-8	5	0	-1	22998*
CCN1CCN(Cc2ccc(OCc3ccccc3)cc2)CC1	3	9	2	-7	4	20089*
CCc1ccc(CCC(=O)Nc2ncc(Cc3ccccc3Cl)s2)o1	-3	57*	0	-1	-1	2018
COC(=O)C1[C@H]2C(=O)N(Cc3cccs3)C[C@]23C=C[C@H]1O3 (some centres not stated)	-3	-2	-2	-1	-1	23081*
Cc1ccc(CNC(=O)C2CCCCC2C(=O)O)cc1 (configuration not stated)	1	-4	1	-7	u	21599*
N#Cc1ccc(-c2nc3c4ccccc4ccn3c2CC2CCCCC2)cc1	0	x	x	-9	0	6548
CC1(C)CC(=O)C2=C(C1)OC(N)=C(C#N)C21C(=O)N2CCCc3cccc1c32 (configuration not stated)	1	-15	-2	-5	1	16191*
CCC1CCCCN1C(=O)NC(=O)c1ccccc1 (configuration not stated)	-3	-6	0	-4	2	5495
Cc1ccc(C(=O)n2cnnc2N)cc1C	-3	-2	-7	-6	-1	9712
CN(C)/C=C/c1oc2ccc(O)cc2c1[N+](=O)[O-]	-5	-3	4	-1	0	4612
Cc1cccc(C(=O)NCCN2CCCC2)c1	0	4	0	-2	-1	20070*
CCCc1cc(Nc2cccc(OC)c2)n2ncnc2n1	1	-9	-1	2	2	23259*
Cc1ccc2cc(CN(Cc3nnnn3C3CCCC3)C3CCCCC3)c(=O)[nH]c2c1C	26	0	0	2	3	5570
Oc1ccc2oc3c(c2c1/C=N/n1cnnc1)CCCC3	-11	-7	1	-1	u	21898*
O=C(O)c1cccc(N2C(=O)c3cccnc3C2=O)c1	-4	-2	7	-4	u	23303*
CC1CC1C(=O)Nc1cc(S(=O)(=O)N2CCOCC2)ccc1N1CCCC1 (configuration not stated)	-4	-1	-3	-2	-1	3081
CCOC(=O)c1nnn(-c2nc(OC)nc(N3CCCC3)n2)c1-c1ccccc1	22	4	-3	-1	-1	3404
CC(=O)Nc1ccc(NC(=O)c2ccccc2Nc2ccccc2)cc1	-3	6	6	13	-4	3560
CC(=O)N1CCc2cc(S(=O)(=O)CCC(=O)NCCc3ccc(Cl)cc3)ccc21	-1	-1	-6	1	1	5994
CC(C)(C)S(=O)N1Cc2cc(C(=O)NCc3ccc4c(c3)OCO4)nc(-c3cccc(-c4ccccc4)c3)c2[C@@H]1CCO (some centres not stated)	-12	x	x	1	0	5724

Screening results (PubChem BioAssay)
